Shown is part of a subset that was picked to be rich in hits.
FECH inh: inhibitors of human ferrochelatase, primary screen, biochemical, purified FECH, Ni-mesoporphyrin absorbance; Ferrochelatase, mitochondrial (Homo sapiens), P22830; Ni-mesoporphyrin absorbance 550 nm; calls only at 10 µM (by protocol); hit rate 3.3% among 20,000; AID 1671448, 2021;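 active means enzyme reaction rate more than 3 SD below the solvent-only control wells on the same plate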;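 further: lower slope than DMSO wells means FECH inhibition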
Target sequence (P22830 whole entry, looked up): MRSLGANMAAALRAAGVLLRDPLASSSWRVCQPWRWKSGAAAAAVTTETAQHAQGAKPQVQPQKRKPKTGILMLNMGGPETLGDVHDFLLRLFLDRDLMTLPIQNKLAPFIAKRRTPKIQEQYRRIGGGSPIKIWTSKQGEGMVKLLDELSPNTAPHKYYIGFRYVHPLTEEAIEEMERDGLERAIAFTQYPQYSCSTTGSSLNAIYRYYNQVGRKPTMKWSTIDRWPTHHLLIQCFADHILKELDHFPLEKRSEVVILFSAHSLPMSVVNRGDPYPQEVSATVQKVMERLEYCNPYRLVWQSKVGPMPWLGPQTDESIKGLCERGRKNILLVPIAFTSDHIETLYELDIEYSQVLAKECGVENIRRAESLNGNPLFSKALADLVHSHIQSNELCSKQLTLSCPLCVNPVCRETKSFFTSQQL
Starred values were filed as active, the others as inactive; i = inactive; + = active, no number.

SMILES | FECH inh
O=c1c(Nc2ccc(Cl)cc2)c(-c2ccc3c(c2)CCCC3)c1=O | i
Cc1cc(C)n2nc(CN(C(=O)c3ccccc3)c3ccc(Cl)cc3)nc2n1 | i
Cc1ccc(-c2ncc3c(=O)n(Cc4ccc(Br)cc4F)c(=O)n(C)c3n2)cc1 | i
Cn1c(=O)c(C(=O)NCc2ccc(F)cc2)nc2ccccc21 | i
Cc1cc(CNc2nccc(N3CCC(O)CC3)n2)c2[nH]c(C)c(C)c2c1 | i
CCc1c(C)nc2ncnn2c1Sc1ccc(NC(=O)NCc2ccc(C)cc2)cc1 | +
CCOC(=O)CCc1c(C)nc2nc(CNc3ccc(C)c(Cl)c3)[nH]n2c1=O | +
CCOc1ccccc1NC(=O)CN1c2ccc(C(C)C)cc2-c2ccccc2S1(=O)=O | +
CCc1[nH]c2c(CNC(=O)Cn3ccc(=O)c4ccccc43)cc(C)cc2c1C | i
Cn1c(=O)c(C(=O)N2CCN(c3ncccn3)CC2)nc2ccccc21 | i
CCc1ccccc1NCc1nc2nc3c(c(=O)n2[nH]1)CCC3 | +
CC(C)c1cc(C(=O)NCCS(=O)(=O)N(C)C)on1 | i
COc1ccc(Nc2nc(N3CCC(C)CC3)nc3c2cnn3-c2ccccc2)cc1 | +
Cc1ccccc1Nc1oc2c(c1-c1cccnc1)c(=O)n(C)c(=O)n2C | i
Cc1ccc(NC(=O)CN2CCN(Cc3ccc(F)cc3Cl)S2(=O)=O)c(Cl)c1 | i
COc1cc(OC)c(NC(=O)NCCc2nc3cccnc3n2-c2ccccc2)cc1Cl | i
CCCc1ccc(CN2CCC(O)(c3ccc4nc(C)ccc4c3)CC2)o1 | i
C(=C\c1ccccc1)/CN1CCN(c2ccc3cc[nH]c3n2)CC1 | i
O=C(Nc1nc2n(n1)C(c1ccc(Cl)cc1)C=C(c1ccccc1)N2)c1ccc(F)cc1 (stereo not given) | i
Cc1ccc(-n2c(CN3CCN(S(=O)(=O)c4ccc(Cl)s4)CC3)nc3cccnc32)cc1 | i
CNc1nc(Nc2ccccc2C)c2cnn(-c3ccccc3)c2n1 | i
Cc1ccc(S(=O)(=O)N(Cc2nc3nc(C)c(Cl)c(C)n3n2)c2ccccc2)cc1 | i
COc1ccc(Cl)cc1S(=O)(=O)N1CCN(Cc2nc3cccnc3n2-c2ccccc2)CC1 | i
Cc1ccc(NC(=O)c2ccc(CN3C(=O)CCn4nc(C)cc43)cc2)cc1 | i
O=C(CN1CCN(Cc2ccccc2F)S1(=O)=O)Nc1ccc(Br)cc1 | i
SMILES | FECH inh
CC(C)Cc1nc(CC(F)(F)F)n(-c2cccc3cccnc23)n1 | i
COc1ccc(NC(=O)CN(C)S(=O)(=O)c2ccc(C(=O)N3CCOCC3)s2)cc1 | +
Fc1ccc(Nc2nc(N3CCC(Cc4ccccc4)CC3)nc3c2cnn3-c2ccccc2)cc1 | i
Cc1ccc(CN2CCCN(CC(=O)Nc3ccc(C)c(C)c3)S2(=O)=O)cc1 | i
NC1(C(=O)O)CCN(Cc2ccc(OCC(=O)N3CCCCC3)cc2)C1 (stereo not given) | i
Cc1ccc(-c2cc(N3CCN(S(=O)(=O)c4cnn(C(F)F)c4C)CC3)ncn2)cc1 | i
CC(Cn1ccnc1)NCC1(c2cccc(F)c2)CCOCC1 (stereo not given) | i
O=C1CN(Cc2ccc(Cl)cc2)S(=O)(=O)c2ccccc2N1Cc1ccc(Cl)cc1 | i
Cc1ccc(CN2CCCN(CC(=O)Nc3ccc(C)cc3)S2(=O)=O)cc1 | +
O=C(CN1C(=O)CC(c2ccccc2)=Nc2ccccc21)Nc1ccccc1 | i
CC1CCCCN1C(=O)CSCc1nc(-c2ccccc2)no1 (stereo not given) | i
CN(CCO)c1nc(Nc2ccccc2)c2cnn(-c3ccccc3)c2n1 | i
Cc1cccc(C(C(=O)NCc2nnc3n2CCC3)N(C)C)c1 (stereo not given) | i
CCC(=O)Nc1nc2n(n1)C(c1ccccc1)C=C(c1ccccc1)N2 (stereo not given) | +
Cc1ccccc1CCC1CCCN(CCO)C1 (stereo not given) | i
CSCCC1CC(=O)Nc2n[nH]c(C3CCC3)c21 (stereo not given) | i
O=C(O)CCCC(=O)Nc1nc2n(n1)C(c1ccc(Cl)cc1)C=C(c1ccc(Cl)cc1)N2 (stereo not given) | i
CCNC(=O)CN1c2ccc(Br)cc2-c2ccccc2S1(=O)=O | +
Cc1ccc(N(Cc2nc3nc(C)cc(C)n3n2)S(C)(=O)=O)cc1 | i
O=C(Nc1ccnn1C1CCN(c2ncccc2Cl)CC1)c1cccnc1 | i
O=C(NCCCN1CCN(C2CCCCC2)CC1)C1CCCN1c1nnc(N2CCCC2=O)s1 (stereo not given) | +
Cc1ccc(Cl)cc1NC(=O)CN1CCN(Cc2ccc(F)cc2Cl)S1(=O)=O | i
COc1ccc(N2C(=O)CCS2(=O)=O)cc1S(=O)(=O)Nc1ccc(C(F)(F)F)cc1 | i
CC(C)CC1(CO)CCCN(C(=O)CCC(=O)NC2CCCC2)C1 (stereo not given) | i
COCCNC(=O)C1(C)Cn2c(cc3ccsc32)C(=O)N1Cc1cccc(C)c1 (stereo not given) | i
SMILES | FECH inh
CCc1nccc(-c2c(-c3ccccc3)ncn2C2CC(=O)N(CC)C2)n1 (stereo not given) | i
Cc1nonc1C1CCCN1c1ncnc2sc3c(c12)CCNC3 (stereo not given) | i
O=c1cc(CN2CCOC(C(F)(F)F)C2)[nH]c(=O)[nH]1 (stereo not given) | i
Cc1cccc(NC(=O)N2CCC(n3cnc4cccnc43)CC2)c1C | i
CC1=C(C(=O)NCc2snnc2C(C)C)C(C)NC(=O)N1 (stereo not given) | i
Cc1ccc(CN2c3ccccc3-c3nc(SCC(=O)Nc4cc(Cl)ccc4C)ncc3S2(=O)=O)cc1 | i
CCc1ccc(-n2c(CN3CCN(S(=O)(=O)c4ccc(C)c(C)c4)CC3)nc3cccnc32)cc1 | i
O=C(c1csc(S(=O)(=O)N2CC=C(c3ccccc3)CC2)c1)N1CCCC1 | i
CC(C)NC(=O)c1nc[nH]c1C(=O)NCC1CC1 | i
Cc1ccc(C(C)NC(=O)CN2CCS(=O)(=O)CC2)cc1 (stereo not given) | i
CCN1C(SCC(=O)Nc2ccc3c(c2)OCCO3)=NS(=O)(=O)c2ccccc21 | i
CCCc1ccc(S(=O)(=O)NCc2nc3cccnc3n2Cc2ccccc2)cc1 | +
CCC(=O)Nc1cccc(C(=O)N(C)C(C)Cc2ccccc2OC)c1 (stereo not given) | i
CN(C)CCNC(=O)c1nc[nH]c1C(=O)NCc1ccccn1 | i
O=S(=O)(NCCn1c(-c2ccccc2)nc2cccnc21)c1ccc(Cl)cc1 | i
CCCCNC(=O)CC1CCN(S(=O)(=O)c2ccccc2)CC1 | i
Cc1cc(C)c(S(=O)(=O)N2CCN(c3nc(C)cc(N(C)C)n3)CC2)c(C)c1 | i
CC(C)OCCCNC(=O)CN1c2ccc(Br)cc2-c2ccccc2S1(=O)=O | +
CC(CCc1ccccc1)NC(=O)CN1c2ccc(Br)cc2-c2ccccc2S1(=O)=O (stereo not given) | i
CC(C)(C)c1ccc(-c2nc3nc(CN4CCN(c5ccccc5)CC4)cc(=O)n3[nH]2)cc1 | i
C=CCNc1nc(Nc2ccc(C)c(C)c2)c2cnn(-c3ccccc3)c2n1 | i
CCn1nc(C)c(NC(=O)CN(C)Cc2cnn(-c3cccc(C)c3)c2)c1C | i
Cc1ccc(-n2c(CN3CCN(S(=O)(=O)c4cccs4)CC3)nc3cccnc32)cc1 | +
CC(C)(C)c1ccc(-c2nc3nc(CN4CCc5ccccc5C4)cc(=O)n3[nH]2)cc1 | +
COc1cccc(NC(=O)Nc2c(C)nc3nc(C)[nH]n3c2=O)c1 | i
Cc1cccc(CN2CCCN(CC(=O)Nc3cc(Cl)ccc3C)S2(=O)=O)c1 | +
CCN(C(=O)C1CCCN(c2ncnc3c2nc2n3CCCCC2)C1)c1cc(C)ccc1C (stereo not given) | i

Source: PubChem BioAssay (Corson Lab, School of Medicine, Indiana University)
